“And” between values parts separate entries of the source, which are not always exact repeats. Equal values may be shown once. Records with an inconclusive call do not appear. The source made the active and inactive calls. Unless noted, the call rests on the fitted dose curve; in most records, active means well fitted curve in the direction sought with a large enough effect; inconclusive means small, poorly fitted or top-dose-only effect, or another doubt; inactive means no such curve, though single readings can be large; an effect the other way counts as inactive or inconclusive.
Experiments:
[1] = molecular target: Peptidyl-prolyl cis-trans isomerase NIMA-interacting 1 (Homo sapiens) (UniProt Q13526); experiment: qHTS Validation Assay to Find Inhibitors of Pin1 (AID 504536; active means well fitted inhibition curve with a large enough effect in the polarisation, with a control signal flat, not every such curve was filed as active; the % refers to the polarisation;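 further: 0% = full Pin1 enzyme wells and -100% = no-enzyme wells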)
Procedure, shortened: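 Fluorescence polarization competition: compounds (titration) displace HiFluor-488-labeled Pin1-1b peptide from Pin1 (0.3 uM final) in pH 7.5 HEPES buffer with DTT, 10 min at room temperature; %Activity normalized to no-enzyme wells, curves fitted.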

[2] = molecular target: Phosphoglycerate kinase, glycosomal (Trypanosoma brucei brucei) (UniProt P07378); experiment: qHTS Validation Assay to Find Inhibitors of Phosphoglycerate Kinase (AID 504547); further: potency means the concentration at half of the fitted maximal effect
Procedure, shortened: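 PGK activity was coupled to GAPDH (100nM final), which generates the unstable substrate 1,3-bisphosphoglycerate in-well. Reactions ran 60 minutes at room temperature in 100mM TEA pH 7.6, 5mM MgCl2, 0.01% Tween-20, then Kinase-Glo Plus luminescence was read.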

[3] = molecular target: phosphoglycerate mutase (Leishmania major) (UniProt Q4Q090); experiment: qHTS Validation Assay to Find Inhibitors of Phosphoglycerate Mutase (AID 504548); details: Potency: inhibition qHTS; further: potency means the concentration at half of the fitted maximal effect
Procedure, shortened: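 Lm PGAM at 1.25 nM final with substrate in 100 mM TEA pH 7.6, 5 mM MgCl2, 0.01% Tween-20; 45 min at room temperature. Kinase-GloPlus added, 10 min, end-point luminescence read.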

[4] = molecular target: Ubiquitin carboxyl-terminal hydrolase 1 (Homo sapiens) (UniProt O94782); experiment: Inhibitors of USP1/UAF1: Pilot qHTS (AID 504865); further: nearly all actives have a fitted effect of over 35% in size; further: potency means the concentration at half of the fitted maximal effect
Procedure, shortened: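 1nM USP1/UAF1 + cpd, 15 min RT; start w/ Ub-Rho 150nM final; kinetic FL 480/540 nm, 6 reads q60 s. Buffer 50mM HEPES pH 7.8, 0.5mM EDTA, 1mM TCEP, 0.01% Tween-20, 0.1 mg/ml BSA.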

[5] = molecular target: Estrogen receptor (Homo sapiens) (UniProt P03372); experiment: qHTS assay for small molecule antagonists of estrogen receptor alpha signaling (AID 588513; active means well fitted curve in the direction sought with a large enough effect in the signal ratio, with a control signal flat, not every such curve was filed as active; the % refers to the signal ratio; further: on the % scale 0 is the no-effect control and ±100 the full control effect)
Procedure, shortened: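 Beta-lactamase reporter, antagonist mode, HEK 293 GripTite cells; 0.5nM E2 stimulus, 18 h, 37 C; CCF4 dye 2 h RT; fluorescence. IC50 and efficacy from Hill fits, normalized to E2 and DMSO.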

[6] = molecular target: Estrogen receptor (Homo sapiens) (UniProt P03372); experiment: qHTS assay for small molecule agonists of estrogen receptor alpha signaling (AID 588514; calls by dose curve;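 further: 0% = vehicle only and 100% = reference agonist; nearly all actives have a fitted effect of over 70% in size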)
Procedure, shortened: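 Cells were plated at 5000/well, incubated 4 hrs at 37 C, dosed with compound titration series, incubated 18 hrs at 37 C, loaded with CCF4 dye for 2 hrs at RT, then fluorescence was read.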

[7] = molecular target: Androgen receptor (Homo sapiens) (UniProt P10275); experiment: qHTS assay for small molecule agonists of androgen receptor signaling (AID 588515; active means well fitted curve in the direction sought with a large enough effect in the signal ratio, with a control signal flat; the % refers to the signal ratio; further: on the % scale 0 is the no-effect control and ±100 the full control effect); details: AR-UAS-bla HEK293, beta-lactamase ratio, agonist 16 h; stronger effect = higher value
Procedure, shortened: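 EC50 and efficacy came from Hill fits of titrations (up to 92 uM) normalized to 30 nM R1881 as 100% and DMSO as 0%. Compound exposure was 16 h at 37 C on AR-UAS-bla HEK293 cells, with a 405/460/530 nm CCF4 fluorescence read.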

[8] = molecular target: Androgen receptor (Homo sapiens) (UniProt P10275); experiment: qHTS assay for small molecule antagonists of androgen receptor signaling (AID 588516; active means well fitted curve in the direction sought with a large enough effect in the signal ratio, with a control signal flat, not every such curve was filed as active; the % refers to the signal ratio; further: on the % scale 0 is the no-effect control and ±100 the full control effect)
Procedure, shortened: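 HEK293 AR-UAS-bla cells, 10% dialyzed FBS medium; cpd titration + R1881 10 nM final, 16 h 37 C; CCF4 2 h RT; FRET ratio; IC50/efficacy via Hill fit.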

[9] = molecular target: Glucocorticoid receptor (Homo sapiens) (UniProt P04150); experiment: qHTS assay for small molecule agonists of glucocorticoid receptor signaling (AID 588532; active means well fitted curve in the direction sought with a large enough effect in the signal ratio, with a control signal flat; the % refers to the signal ratio;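 further: 100% = dexamethasone at 0.1 µM and 0% = DMSO only wells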); details: HeLa MMTV-bla, beta-lactamase ratio, agonist, 18 h; stronger effect = higher value; percent of dexamethasone control, DMSO zero
Procedure, shortened: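 MMTV-bla HeLa beta-lactamase reporter cells in 1% charcoal/dextran FBS medium, compounds up to 92 uM for 18 h at 37 C, CCF4 readout; normalized to 0.1 uM dexamethasone (100%), EC50 and efficacy from Hill fits.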

[10] = molecular target: Glucocorticoid receptor (Homo sapiens) (UniProt P04150); experiment: qHTS assay for small molecule antagonists of glucocorticoid receptor signaling (AID 588533; active means well fitted inhibition curve with a large enough effect in the signal ratio, with a control signal flat, not every such curve was filed as active; the % refers to the signal ratio;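 further: cells stimulated with 2 nM dexamethasone as agonist; on the % scale 0 is the no-effect control and ±100 the full control effect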)
Procedure, shortened: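 Antagonist-mode qHTS: compound titrations added to GRE-bla HeLa cells, then dexamethasone 2 nM final; 18 h, 37 C. CCF4 FRET fluorescence normalized to dexamethasone and DMSO; IC50 from Hill fit.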

[11] = molecular target: Peroxisome proliferator-activated receptor gamma (Homo sapiens) (UniProt P37231); experiment: qHTS assay for small molecule agonists of peroxisome proliferator-activated receptor gamma signaling (AID 588536; active means well fitted curve in the direction sought with a large enough effect in the signal ratio, with a control signal flat, not every such curve was filed as active; the % refers to the signal ratio;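 further: 0% = DMSO basal wells and 100% = rosiglitazone at 2 µM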)
Procedure, shortened: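 GeneBLAzer PPAR-gamma-UAS-bla HEK293 cells in 1% charcoal/dextran-treated FBS medium were treated 16 h at 37 C with compounds. Beta-lactamase activity was read by CCF4 ratio (460/530 nm). Response was normalized to 2 uM rosiglitazone (100%) and DMSO, then Hill-fitted for EC50 and efficacy.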

[12] = molecular target: Peroxisome proliferator-activated receptor gamma (Homo sapiens) (UniProt P37231); experiment: qHTS assay for small molecule antagonists of peroxisome proliferator-activated receptor gamma signaling (AID 588537; active means well fitted inhibition curve with a large enough effect in the signal ratio, with a control signal flat, not every such curve was filed as active; the % refers to the signal ratio;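 further: reporter cells co-stimulated with 50 nM rosiglitazone agonist during compound treatment; % of control where 0% means no effect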)
Procedure, shortened: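 PPARγ-UAS-bla HEK293 cells (3000/well) in 1% charcoal/dextran-stripped FBS are treated with compound, then stimulated with 50 nM rosiglitazone for 16 h at 37 °C. Read-out is CCF4 β-lactamase fluorescence after 2 h at RT. IC50 comes from Hill fits normalised to rosiglitazone and DMSO.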

[13] = qHTS for Inhibitors of ATXN expression: Validation of Cytotoxic Assay (AID 588349); further: on the % scale 0 is the no-effect control and ±100 the full control effect
Procedure, shortened: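 Read-out: ATP-based luminescence (CellTiter Glo) reflecting viability of HEK293 cells after 72 hr incubation at 37 degrees C with a concentration series of each compound.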

[14] = qHTS for Inhibitors of ATXN expression: Validation (AID 588378); further: nearly all actives have a fitted effect of over 75% in size; further: potency means the concentration at half of the fitted maximal effect
Procedure, shortened: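 Cells: HEK293-ATXN2-FFLuc, phenol-red free DMEM, 2 h attachment. Compound pin-transfer, 24 h, 37 degrees C, 5% CO2. CellTiter-Fluor 30 min, Ex405/Em525; Bright-Glo 5 min, luminescence 2 s exposure.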

[15] = molecular target: DNA dC->dU-editing enzyme APOBEC-3G (Homo sapiens) (UniProt Q9HC16); experiment: qHTS for inhibitors of Vif-A3G interactions: Validation (AID 588379); further: 0% is about no effect
Procedure, shortened: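 HeLa cells stably expressing Vif and A3G-eYFP, 700 cells/well, incubated overnight at 37 deg C, then exposed to compound overnight at 37 deg C. Inhibition of Vif-mediated degradation read as increased yellow fluorescence (Ex 488/Em 500-530) by laser-scanning cytometry.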

[16] = molecular target: Bile acid receptor (Homo sapiens) (UniProt Q96RI1); experiment: qHTS assay for small molecule antagonists of farnesoid X receptor signaling (AID 588526; calls by dose curve; further: on the % scale 0 is the no-effect control and ±100 the full control effect)
Procedure, shortened: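 Antagonist mode: titrated compounds tested against chenodeoxycholic acid stimulation (normalized to 50 uM CDCA and DMSO) in GeneBLAzer HEK293T cells for 16 h. Beta-lactamase read by CCF4 fluorescence; IC50 from Hill fits.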

[17] = molecular target: Vitamin D3 receptor (Homo sapiens) (UniProt P11473); experiment: qHTS assay for small molecule agonists of vitamin D receptor signaling (AID 588543; calls by dose curve;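 further: 0% = DMSO basal and 100% = reference agonist control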)
Procedure, shortened: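 β-lactamase reporter, VDR-UAS-bla HEK293T, agonist mode. Cells plated 5 h at 37 °C, compound titration 16 h at 37 °C, CCF4 dye 2 h RT, ratio 460/530 nm. Hill fit → EC50, efficacy vs 50 nM 1α,25-(OH)2D3.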

[18] = qHTS assay for small molecule agonists of retinoid X receptor alpha signaling (AID 588544); details: HEK293T RXRa-UAS-bla, beta-lactamase reporter, 18 h; 530 nm emission

Chain of Peroxisome proliferator-activated receptor gamma (Homo sapiens) (P37231 whole entry, looked up): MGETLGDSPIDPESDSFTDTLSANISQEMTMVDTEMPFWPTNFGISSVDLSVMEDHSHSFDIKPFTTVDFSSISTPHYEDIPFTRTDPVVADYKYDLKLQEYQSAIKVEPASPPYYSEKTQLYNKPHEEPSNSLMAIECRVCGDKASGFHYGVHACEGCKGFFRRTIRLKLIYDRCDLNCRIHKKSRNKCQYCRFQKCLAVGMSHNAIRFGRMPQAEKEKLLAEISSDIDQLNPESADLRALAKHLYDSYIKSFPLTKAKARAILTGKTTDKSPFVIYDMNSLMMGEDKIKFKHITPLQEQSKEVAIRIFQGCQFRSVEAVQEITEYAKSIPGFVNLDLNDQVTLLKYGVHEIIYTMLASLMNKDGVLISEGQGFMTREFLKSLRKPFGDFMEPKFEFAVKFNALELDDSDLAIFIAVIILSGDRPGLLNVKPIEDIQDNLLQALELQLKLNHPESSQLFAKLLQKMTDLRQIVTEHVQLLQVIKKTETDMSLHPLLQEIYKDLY
Chain of Ubiquitin carboxyl-terminal hydrolase 1 (Homo sapiens) (O94782 whole entry, looked up): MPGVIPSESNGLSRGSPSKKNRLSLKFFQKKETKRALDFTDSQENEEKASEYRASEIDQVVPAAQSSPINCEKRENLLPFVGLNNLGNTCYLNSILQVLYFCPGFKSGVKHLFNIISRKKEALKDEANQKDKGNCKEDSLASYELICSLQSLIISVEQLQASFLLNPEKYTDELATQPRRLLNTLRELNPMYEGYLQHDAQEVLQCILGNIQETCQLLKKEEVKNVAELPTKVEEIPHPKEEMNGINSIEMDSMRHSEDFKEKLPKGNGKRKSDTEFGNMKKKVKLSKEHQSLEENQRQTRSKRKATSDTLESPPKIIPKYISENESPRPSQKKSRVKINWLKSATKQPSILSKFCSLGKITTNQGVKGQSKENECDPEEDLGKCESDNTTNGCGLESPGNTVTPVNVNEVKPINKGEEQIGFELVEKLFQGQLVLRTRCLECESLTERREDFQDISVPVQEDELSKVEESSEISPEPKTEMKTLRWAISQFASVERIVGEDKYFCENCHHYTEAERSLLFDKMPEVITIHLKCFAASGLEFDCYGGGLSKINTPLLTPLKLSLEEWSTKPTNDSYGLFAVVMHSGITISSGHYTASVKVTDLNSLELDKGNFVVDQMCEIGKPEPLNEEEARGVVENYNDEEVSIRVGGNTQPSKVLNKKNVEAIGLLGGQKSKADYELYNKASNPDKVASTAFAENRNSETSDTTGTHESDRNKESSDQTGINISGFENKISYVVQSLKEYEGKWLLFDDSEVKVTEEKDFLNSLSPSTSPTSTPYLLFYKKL
Chain of phosphoglycerate mutase (Leishmania major) (Q4Q090 1-553): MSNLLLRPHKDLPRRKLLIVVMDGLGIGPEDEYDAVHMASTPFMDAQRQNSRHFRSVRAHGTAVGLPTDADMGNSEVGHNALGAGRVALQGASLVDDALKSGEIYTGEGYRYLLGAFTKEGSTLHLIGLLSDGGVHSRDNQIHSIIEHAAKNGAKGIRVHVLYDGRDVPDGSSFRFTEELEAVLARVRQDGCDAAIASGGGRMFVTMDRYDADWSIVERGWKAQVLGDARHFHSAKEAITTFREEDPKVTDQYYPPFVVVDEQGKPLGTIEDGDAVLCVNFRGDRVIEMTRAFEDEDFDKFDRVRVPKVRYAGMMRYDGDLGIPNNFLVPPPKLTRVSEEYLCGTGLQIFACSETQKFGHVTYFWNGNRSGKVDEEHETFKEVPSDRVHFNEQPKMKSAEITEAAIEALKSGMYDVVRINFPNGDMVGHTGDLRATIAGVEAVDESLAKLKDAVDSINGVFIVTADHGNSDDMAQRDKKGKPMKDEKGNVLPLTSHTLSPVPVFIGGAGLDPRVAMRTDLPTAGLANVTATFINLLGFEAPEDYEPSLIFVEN
Chain of Phosphoglycerate kinase, glycosomal (Trypanosoma brucei brucei) (P07378 whole entry, looked up): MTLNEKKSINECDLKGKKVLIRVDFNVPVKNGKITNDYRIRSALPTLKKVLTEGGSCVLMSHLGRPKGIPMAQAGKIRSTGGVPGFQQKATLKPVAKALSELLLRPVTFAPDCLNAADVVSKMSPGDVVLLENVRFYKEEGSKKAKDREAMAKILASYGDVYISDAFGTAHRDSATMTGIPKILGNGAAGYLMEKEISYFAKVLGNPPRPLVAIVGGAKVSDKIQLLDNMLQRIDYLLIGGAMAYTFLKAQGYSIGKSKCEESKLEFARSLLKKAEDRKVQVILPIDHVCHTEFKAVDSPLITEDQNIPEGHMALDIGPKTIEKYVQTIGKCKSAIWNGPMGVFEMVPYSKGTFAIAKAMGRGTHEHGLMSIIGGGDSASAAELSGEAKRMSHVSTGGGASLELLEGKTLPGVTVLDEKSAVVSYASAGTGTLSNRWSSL
Chain of Estrogen receptor (Homo sapiens) (P03372 whole entry, looked up): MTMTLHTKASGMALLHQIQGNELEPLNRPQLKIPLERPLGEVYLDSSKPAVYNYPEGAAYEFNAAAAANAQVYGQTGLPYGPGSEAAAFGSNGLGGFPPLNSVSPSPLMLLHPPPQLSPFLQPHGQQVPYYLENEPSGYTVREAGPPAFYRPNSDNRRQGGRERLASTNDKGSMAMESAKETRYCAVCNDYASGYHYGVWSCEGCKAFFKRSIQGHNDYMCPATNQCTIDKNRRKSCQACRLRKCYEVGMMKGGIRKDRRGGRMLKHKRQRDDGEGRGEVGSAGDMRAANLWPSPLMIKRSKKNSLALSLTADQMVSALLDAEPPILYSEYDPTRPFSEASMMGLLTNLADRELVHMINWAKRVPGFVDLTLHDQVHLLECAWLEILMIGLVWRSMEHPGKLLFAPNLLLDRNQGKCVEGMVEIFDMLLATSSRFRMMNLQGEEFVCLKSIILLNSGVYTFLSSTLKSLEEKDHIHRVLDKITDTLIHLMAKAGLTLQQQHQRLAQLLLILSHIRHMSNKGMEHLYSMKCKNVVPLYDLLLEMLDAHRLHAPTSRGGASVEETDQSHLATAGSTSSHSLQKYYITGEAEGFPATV
Chain of DNA dC->dU-editing enzyme APOBEC-3G (Homo sapiens) (Q9HC16 whole entry, looked up): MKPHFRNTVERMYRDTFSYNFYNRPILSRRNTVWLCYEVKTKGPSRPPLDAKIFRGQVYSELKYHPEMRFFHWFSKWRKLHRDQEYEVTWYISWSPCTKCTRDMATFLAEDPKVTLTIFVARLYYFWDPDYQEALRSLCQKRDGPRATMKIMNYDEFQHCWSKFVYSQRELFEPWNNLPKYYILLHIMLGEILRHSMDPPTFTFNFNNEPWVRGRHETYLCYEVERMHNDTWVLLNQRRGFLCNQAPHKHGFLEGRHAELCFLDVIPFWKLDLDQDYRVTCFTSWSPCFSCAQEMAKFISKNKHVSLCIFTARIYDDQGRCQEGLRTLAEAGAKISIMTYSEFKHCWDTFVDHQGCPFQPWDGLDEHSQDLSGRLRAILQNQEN
Chain of Peptidyl-prolyl cis-trans isomerase NIMA-interacting 1 (Homo sapiens) (Q13526 whole entry, looked up): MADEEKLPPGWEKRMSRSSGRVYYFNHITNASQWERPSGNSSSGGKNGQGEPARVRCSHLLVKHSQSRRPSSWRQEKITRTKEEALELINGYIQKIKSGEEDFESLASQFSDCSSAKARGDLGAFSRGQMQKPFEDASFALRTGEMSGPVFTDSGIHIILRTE
Chain of Vitamin D3 receptor (Homo sapiens) (P11473 whole entry, looked up): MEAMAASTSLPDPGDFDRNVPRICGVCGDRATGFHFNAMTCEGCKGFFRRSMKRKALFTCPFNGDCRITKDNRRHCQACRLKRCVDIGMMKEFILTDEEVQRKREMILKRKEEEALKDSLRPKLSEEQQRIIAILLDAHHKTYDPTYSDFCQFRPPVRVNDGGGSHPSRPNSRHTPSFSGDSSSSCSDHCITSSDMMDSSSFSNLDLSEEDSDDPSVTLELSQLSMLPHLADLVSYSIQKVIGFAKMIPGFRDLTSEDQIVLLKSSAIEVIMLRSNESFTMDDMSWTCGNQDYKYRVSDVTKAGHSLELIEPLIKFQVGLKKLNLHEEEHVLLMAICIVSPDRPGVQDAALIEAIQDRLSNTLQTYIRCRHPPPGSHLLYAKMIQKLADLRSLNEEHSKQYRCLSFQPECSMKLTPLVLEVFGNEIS
Chain of Androgen receptor (Homo sapiens) (P10275 whole entry, looked up): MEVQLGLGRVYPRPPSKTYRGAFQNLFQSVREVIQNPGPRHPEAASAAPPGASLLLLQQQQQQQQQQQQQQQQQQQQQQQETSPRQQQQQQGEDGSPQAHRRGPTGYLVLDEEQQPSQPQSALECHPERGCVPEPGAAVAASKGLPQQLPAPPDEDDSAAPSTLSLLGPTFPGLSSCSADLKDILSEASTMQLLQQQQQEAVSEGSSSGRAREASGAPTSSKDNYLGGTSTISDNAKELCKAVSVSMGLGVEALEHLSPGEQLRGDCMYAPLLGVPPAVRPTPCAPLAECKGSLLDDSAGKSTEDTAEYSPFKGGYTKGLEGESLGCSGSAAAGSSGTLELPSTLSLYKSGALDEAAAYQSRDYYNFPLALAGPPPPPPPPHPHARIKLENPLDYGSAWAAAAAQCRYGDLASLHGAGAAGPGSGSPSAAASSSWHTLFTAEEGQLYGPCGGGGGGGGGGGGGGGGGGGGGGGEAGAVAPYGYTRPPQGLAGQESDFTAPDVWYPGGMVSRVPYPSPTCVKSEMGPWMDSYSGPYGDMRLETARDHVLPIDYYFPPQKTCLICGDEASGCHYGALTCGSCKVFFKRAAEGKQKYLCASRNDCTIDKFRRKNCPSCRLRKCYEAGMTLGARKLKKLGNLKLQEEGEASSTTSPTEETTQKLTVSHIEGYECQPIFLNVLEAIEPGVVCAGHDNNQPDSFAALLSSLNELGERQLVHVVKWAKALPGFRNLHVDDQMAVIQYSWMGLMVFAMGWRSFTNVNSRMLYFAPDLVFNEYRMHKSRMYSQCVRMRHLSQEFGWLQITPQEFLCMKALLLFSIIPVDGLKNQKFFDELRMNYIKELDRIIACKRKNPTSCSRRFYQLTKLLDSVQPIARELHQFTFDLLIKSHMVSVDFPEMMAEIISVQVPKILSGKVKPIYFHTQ

CCN(CC)C(=S)SSC(=S)N(CC)CC
inactive: outcome [1] | Potency [2] | Potency [3] | Potency [4] | outcome [5] | outcome [6] | activation [7] 6.34% | outcome [8] | activation [9] 3.99% | outcome [10] | outcome [11] | Potency [12]

O=C(CCc1ccc(O)cc1)c1c(O)cc(O)cc1O
inactive: outcome [1] | Potency [2] | Potency [3] | outcome [13] | Potency [14] | outcome [15]

CC1(C)NC(=O)N(c2ccc([N+](=O)[O-])c(C(F)(F)F)c2)C1=O
inactive: outcome [1] | Potency [2] | Potency [3] | Potency [4] | outcome [13] | Potency [14] | outcome [15] | outcome [16] | outcome [11] | Potency [12] | outcome [17]
13.6%: max response [18]

CC1(C)C(=O)N(CCN2CCC(C(=O)c3ccc(F)cc3)CC2)c2ccccc21
inactive: outcome [1] | Potency [2] | Potency [3] | Potency [4]

O=Nc1c(-c2c(O)[nH]c3cc(Br)ccc23)[nH]c2ccccc12
active: Potency [3] 21.3 µM
inactive: outcome [1] | Potency [4] | Potency [14]

C[C@H](Cc1ccc(O)c(O)c1)[C@@H](C)Cc1ccc(O)c(O)c1
inactive: Potency [2] | Potency [3]
active: Potency [14] 22.4 µM

Cc1c(OCC(F)(F)F)ccnc1CS(=O)c1nc2ccccc2[nH]1 (stereo not given)
inactive: outcome [1] | Potency [2] | Potency [3] | Potency [4] | outcome [13]

O=c1c(O)c(-c2cc(O)c(O)c(O)c2)oc2cc(O)cc(O)c12
active: Potency [2] 3.01 µM
inactive: Potency [3] | outcome [15]

OC(CN1CCN(c2cccc(Cl)c2)CC1)C(c1ccccc1)c1ccccc1 (stereo not given)
inactive: outcome [1] | Potency [2] | Potency [3] | Potency [4] | outcome [13] | Potency [14] | outcome [15]

Nc1nc(OCc2ccccc2)c2[nH]cnc2n1
inactive: outcome [1] | Potency [2] | Potency [3] | Potency [4] | Potency [14]

Nc1nc(N)c(N=O)c(OCC2CCCCC2)n1
inactive: outcome [1] | Potency [2] | Potency [3] | Potency [4] | Potency [14]

COc1cc2nc(N3CCN(C(=O)C4CCCO4)CC3)nc(N)c2cc1OC (stereo not given)
inactive: outcome [1] | Potency [2] | Potency [3] | Potency [4] | outcome [13] | Potency [14]

CCOC(=O)C(C)Oc1cccc2c(=O)n(CC(=O)Nc3ccc4c(c3)OCCO4)ccc12 (stereo not given)
inactive: Potency [2] | Potency [3] | Potency [4] | outcome [13] | Potency [14]

COc1ccc2cc([C@H](C)C(=O)O)ccc2c1
inactive: outcome [1] | Potency [2] | Potency [3] | outcome [13] | Potency [14]

CN(C)CCCC1(c2ccc(F)cc2)OCc2cc(C#N)ccc21 (stereo not given)
inactive: outcome [1] | Potency [2] | Potency [3] | Potency [4] | outcome [13]

COc1cc2c(cc1OC)C1CC(=O)C(CC(C)C)CN1CC2 (stereo not given)
inactive: outcome [1] | Potency [2] | Potency [3] | Potency [4] | outcome [13] | Potency [14]

Nc1ccn([C@@H]2O[C@H](CO)[C@@H](O)C2O)c(=O)n1 (stereo not given in full)
inactive: outcome [1] | Potency [2] | Potency [3] | Potency [4] | outcome [13]

O=c1cc(N2CCOCC2)oc2c(-c3ccccc3)cccc12
inactive: outcome [1] | Potency [2] | Potency [3] | Potency [4] | outcome [13] | Potency [14] | outcome [15]

Oc1ccc(-c2nc(-c3ccc(F)cc3)c(-c3ccncc3)[nH]2)cc1
inactive: outcome [1] | Potency [2] | Potency [3] | outcome [13] | Potency [14]

Cc1cccc(C#Cc2ccccc2)n1
inactive: outcome [1] | Potency [4] | outcome [13] | Potency [14] | outcome [15]

CNC[C@H](O)c1ccc(O)c(O)c1
inactive: outcome [1] | Potency [3] | Potency [4] | outcome [13] | Potency [14] | outcome [15] | outcome [6] | outcome [11] | Potency [12] | outcome [17]
-11.1%: max response [18]

CC(C)c1ccc2c(c1)c(SC(C)(C)C)c(CC(C)(C)C(=O)O)n2Cc1ccc(Cl)cc1
active: Potency [4] 25.1 µM and 50.1 µM
inactive: outcome [1] | Potency [2] | Potency [3] | outcome [15]

COc1ccccc1N1CCN(CCN(C(=O)C2CCCCC2)c2ccccn2)CC1
inactive: outcome [1] | Potency [2] | Potency [3] | Potency [4] | outcome [13] | Potency [14]

O=C(O)c1cccnc1Nc1cccc(C(F)(F)F)c1
inactive: outcome [1] | Potency [2] | Potency [3] | Potency [4] | outcome [13] | Potency [14]

O=C(c1ccccc1)c1ccc2n1CCC2C(=O)O (stereo not given)
inactive: outcome [1] | Potency [2] | Potency [3] | Potency [4] | outcome [13] | Potency [14]

C[C@@H](N)C1CCC(C(=O)Nc2ccncc2)CC1 (stereo not given in full)
inactive: outcome [1] | Potency [2] | Potency [3] | Potency [4] | outcome [13] | Potency [14]
